Results: ChEMBL document CHEMBL3988442, “University of Dundee, Small-Polar-MMV Screening Library” (2021)
About 420 (0.61%) of roughly 69,000 compounds showed an effect of 50% or more. What follows is part of a selection rich in strong results, with near analogues and random picks from the rest.

What follows are molecules tested against T1, Histidine--tRNA ligase (Leishmania infantum) (UniProt A4I591) (assay: Leishmania infantum Histidine tRNA synthetase (LdHisRS)). Conditions: 30 µM.
T1 sequence (whole entry): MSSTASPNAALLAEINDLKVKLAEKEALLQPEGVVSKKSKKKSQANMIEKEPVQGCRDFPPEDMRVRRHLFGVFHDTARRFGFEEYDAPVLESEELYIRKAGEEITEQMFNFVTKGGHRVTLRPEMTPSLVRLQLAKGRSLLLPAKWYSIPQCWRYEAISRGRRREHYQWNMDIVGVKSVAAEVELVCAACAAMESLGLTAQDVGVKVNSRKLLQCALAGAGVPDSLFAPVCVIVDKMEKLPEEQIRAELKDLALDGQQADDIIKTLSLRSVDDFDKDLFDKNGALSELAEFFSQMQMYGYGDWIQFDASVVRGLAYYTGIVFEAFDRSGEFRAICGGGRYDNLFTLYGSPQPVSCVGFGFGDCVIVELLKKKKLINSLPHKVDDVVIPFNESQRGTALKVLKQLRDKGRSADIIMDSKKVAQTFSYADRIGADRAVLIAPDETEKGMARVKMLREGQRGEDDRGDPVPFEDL
Type: functional
Set-up: scale not given: in the data most compounds retested in dose-response had high values

Row | SMILES | Percent Effect
1 | COCCOc1ncccc1NCc1nc2ccccc2n1C | 15.7%
2 | CCN1C(=O)CO[C@@H]2CN(C(=O)C3CCOCC3)C[C@H]21 | 20.6%
3 | Cc1cc(=O)n(C)cc1NC(=O)NCc1cccc(F)c1 | 107%
4 | Cc1ccc(C(F)(F)F)cc1NCC(=O)Nc1c(C)nn(C)c1C | 17.8%
5 | CCS(=O)(=O)N1CCC2(CC1)CC[C@@]1(C(=O)NC)CN(C(C)=O)C[C@@H]21 | 19.7%
6 | CNC(=O)[C@@]12CCCN(c3ncccn3)[C@@H]1CN(c1ncc(F)cn1)C2 | 16.8%
7 | Cc1cnc(C(=O)N2C[C@H]3CC[C@@H]2CN(c2cnccn2)C3)cn1 | 18.6%
8 | CC(=O)N1[C@H](CN(C)C)C[C@@H]2CN(C(=O)c3ccsc3)CC[C@@H]21 | 15.4%
9 | O=C(NC[C@]12COC[C@H]1CN(Cc1nccs1)C2)c1ccccc1 | 17.5%
10 | Cc1cccc(CN2C[C@@H]3CN(C(=O)c4ccsc4)C[C@@H]3C2=O)n1 | 28.6%
11 | CN1CCC/C1=N\S(=O)(=O)c1ccc(NC(=O)c2ccc(F)cc2)cc1 | 15.6%
12 | O=C(Nc1cccnc1)[C@H]1C[C@@H]2CN(Cc3ccc(F)cc3)C[C@H]1O2 | 10%
13 | Cc1csc(C2(NCc3csc(C4CC4)n3)CCCC2)n1 | 8.6%
14 | Cc1cc(CN2CCN(CC3CC3)[C@@H]3CS(=O)(=O)C[C@@H]32)cc(C)c1O | 8.33%
15 | COCc1nc(CNc2cccc(-c3csc(C)n3)c2)cs1 | -6.67%
16 | Cc1ccc(-n2cc(CN3CCN(C)[C@@H]4CS(=O)(=O)C[C@@H]43)cn2)cc1 | 11.4%
17 | COc1ccccc1CN1C(=O)O[C@@H]2CN(CC3CC3)C[C@@H]21 | 10%
18 | O=C1NCC2(CCCN(C(=O)Cn3nc4ccccc4n3)CC2)O1 (stereo not given) | 6.45%
19 | c1cnc(N2CCO[C@H]3[C@H](OCC4CC4)CC[C@@H]32)nc1 | 8.11%
20 | COCCNC(=O)[C@H]1CC[C@@H]2[C@@H](CCN2S(C)(=O)=O)O1 | 22.9%
21 | CO[C@@H]1CC[C@H]2[C@H]1OCCN2C(=O)C1CCOCC1 | 23.1%
22 | CN(C)CCN1C(=O)CC[C@@H]2[C@H]1CCN2C(=O)c1ccc(C#N)cc1 | 17.1%
23 | CC(=O)N1CCN(C(=O)CNc2ccc3sccc3c2)CC1 | 27.2%
24 | Cc1cc(NC(=O)CCc2ccsc2)n(C)n1 | 18.3%
25 | Cn1ncc2c1NC(=O)CC2c1ccccc1Br (stereo not given) | -2.5%
26 | Cc1ccccc1CCC1CCCN(C(=O)Cc2cc(=O)[nH]c(N)n2)C1 (stereo not given) | 18.3%
27 | O=C1CC(c2ccc(C(=O)O)cc2)c2ncn(-c3cccnc3)c2N1 (stereo not given) | 30%
28 | COc1cccc(C2CC(=O)Nc3nc(N)sc32)c1OC (stereo not given) | 91.4%

Row | SMILES | Percent Effect
29 | Cc1noc([C@H]2COC[C@H]3CN(C(=O)Cc4ccc(F)cc4)C[C@H]32)n1 | 9.62%
30 | Cc1nc(-c2ccco2)ccc1C(=O)N1CCc2nnc(N)cc2C1 | 2.63%
31 | CCOc1ccc(C(=O)N(CCOC)Cc2c(C)nn(CC)c2C)o1 | 63.3%
32 | Cc1cccc2c1nc(COCC(=O)O)n2-c1cnc(N)cn1 | 68.3%
33 | Cc1ccc(-c2nnc(CN3CCc4cnc(C)nc4C3)o2)cc1 | 40%
34 | CC(C)[C@H](NS(C)(=O)=O)C(=O)NCc1cc(-c2ccco2)nn1C | 8.57%
35 | CCn1nc2c(cc1=O)CN(CC(=O)Nc1cc(C)no1)CC2 | 15.2%
36 | COc1ccc(Oc2nccc3occc23)cc1CN1CCCC1 | 58.1%
37 | COC[C@]12COC[C@H]1CN(Cc1ccc3c(c1)OCO3)C2 | 1.98%
38 | O=C(C1CCC1)N1CCN(Cc2ccc(F)cc2)[C@H]2CS(=O)(=O)C[C@H]21 | 17.8%
39 | O=C(c1cnnn1-c1ccccc1)N1CCCC(c2ccn[nH]2)C1 (stereo not given) | 15.7%
40 | COc1ccc(C)cc1CN1CCn2cccc2C1C (stereo not given) | 42%
41 | COCCN1CCN(C(=O)c2ccc(COC)o2)[C@H]2CS(=O)(=O)C[C@H]21 | 21.3%
42 | CN(C)C[C@H]1OC[C@@H]2CN(C(=O)NCc3cccc(F)c3)CC[C@@H]21 | 0%
43 | O=C1CC[C@H]2[C@H](CCN2C(=O)C2CCOCC2)N1Cc1ccncc1 | 17.5%
44 | COC(=O)c1ccc(CNC(=O)Nc2ccc(=O)n(C)c2)cc1 | 120%
45 | CN(CCO)Cc1nnc(C2CCN(C[C@H]3[C@@H]4CNC[C@@H]43)CC2)n1C | 9.38%
46 | CNc1nc2c(s1)C(c1ccc(Cl)cc1Cl)CC(=O)N2 (stereo not given) | 62.5%
47 | O=C1[C@@H]2CCN(Cc3ccoc3)C[C@@H]2OCCN1Cc1cccnc1 | 15.3%
48 | COc1cccc(-c2n[nH]c3c2CN(C(=O)c2cccc(=O)[nH]2)CC3)c1 | 65.6%
49 | CC(=O)NCC1CCN(c2cc(C)nc(-c3ccncc3)n2)CC1 | 59.8%
50 | CNC(=O)[C@H]1CC[C@@H]2[C@@H](CCN2c2ncccn2)O1 | 14%
51 | NC(=O)CS(=O)(=O)Cc1csc(-c2ccc(F)cc2)n1 | 16.9%
52 | Cc1cc(N2CCC(C(=O)N(C)C)CC2)nc(-c2ccncc2)n1 | 17.1%
53 | CC(C)(C)c1cc(NC(=O)CN2CCc3cncnc3C2)on1 | 19.6%
54 | CCc1cc(C(C)Nc2nc(-c3cccnc3)nc3c2CNC3)on1 (stereo not given) | 17.1%
55 | CN(C)S(=O)(=O)N1C[C@H]2C[C@H](C(=O)NCc3ccccc3)[C@@H](C1)O2 | 3.64%
